The supplement of paper PMC6555819

Legend:
Experiment in all cases: PBM binding z-score (relative to random genomic background probes); higher = stronger binding; sequences stand for … in GC…GCGATTGACAGCGTAGAATGAAGG
[1] = test system: FXR:RXRa (NR concentration 270 nM, RXRa partner concentration 90 nM)
In short: (§1)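 On custom Agilent 4×180K arrays, double-stranded probes with 34-nt variable regions carried direct-repeat seeds, single-nucleotide variants, half-site ablations or random human genomic background. Ligand-free nuclear receptor dimers were applied for 1 h, and binding was read with antibodies against each partner (one per run). Binding z-scores come from regression-normalized fluorescence, with the random background probes as reference.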

[2] = test system: LXRa:RXRa (NR concentration 270 nM, RXRa partner concentration 90 nM)
In short: as §1

[3] = test system: LXRa homodimer (NR concentration 270 nM)
In short: as §1

[4] = test system: LXRb:RXRa (NR concentration 270 nM, RXRa partner concentration 90 nM)
In short: as §1

[5] = test system: LXRb homodimer (NR concentration 270 nM)
In short: as §1

[6] = test system: PPARa:RXRa (NR concentration 270 nM, RXRa partner concentration 90 nM)
In short: as §1

[7] = test system: PPARg:RXRa (NR concentration 180 nM, RXRa partner concentration 90 nM)
In short: as §1

[8] = test system: PPARg:RXRa 270nM:90nM, anti-RXR (NR concentration 270 nM, RXRa partner concentration 90 nM)
In short: as §1

[9] = test system: PPARg:RXRa 30nM:10nM, anti-RXR (NR concentration 30 nM, RXRa partner concentration 10 nM)
In short: as §1

[10] = test system: PPARg:RXRa 90nM:30nM, anti-RXR (NR concentration 90 nM, RXRa partner concentration 30 nM)
In short: as §1

Sequence | PBM binding z-score [1] | PBM binding z-score [2] | PBM binding z-score [3] | PBM binding z-score [4] | PBM binding z-score [5] | PBM binding z-score [6] | PBM binding z-score [7] | PBM binding z-score [8] | PBM binding z-score [9] | PBM binding z-score [10]
CCTAATGGGCCACGAAAGGTCATTGATTCAGTGA | 3.91 | 5.44 | 4.82 | 4.5 | 0.556 | 4.42 | 3.05 | 4.1 | 1.8 | 3.4
CCTAGCAGGCCAATGTGGGTCACTCAAGGCTTGA | 0.735 | 1.67 | -0.413 | 0.94 | -1.16 | 3.33 | 1.94 | 2.65 | 0.359 | 1.74
CCTACTGGGCCACGAATGGTCATTGATTCAGTGA | -0.465 | -0.465 | -0.579 | -0.606 | -1.07 | 0.398 | 1.18 | 1.19 | -0.142 | 0.398
AGAATGAGTTTACCAAAGATCAGGGAAACGCTTG | -0.512 | 2.97 | -0.355 | -0.0367 | -0.632 | 0.0717 | 0.658 | 0.55 | 0.448 | 0.452
CATACAGGGTCAGCTAGGGCAGAGTAGGGACGGC | 4.71 | 3.1 | -0.0929 | 2.23 | 0.47 | 4.21 | 3.23 | 3.05 | 0.549 | 1.75
AGTCAAAGTTCGTCTAGGTAACGTAAGATATGCT | 1.46 | 1.16 | 0.363 | 0.787 | -0.0526 | 1.84 | 2.79 | 3.39 | 1.44 | 2.71
CCTGCGAGGTCAATGGTCAGCTAAAGCAGCTCGC | 7.26 | 5.25 | 0.691 | 4.29 | 0.981 | 5.73 | 5.75 | 6.01 | 2.22 | 4.25
CGTCCAAGGTCAAGGTCAGTGATAGAGACTCGAA | 7.73 | 5.59 | 1.52 | 4.55 | 0.758 | 6.02 | 6.2 | 6.15 | 2.73 | 4.98
CCTACTGGGCCAAAAAGCTCATTGATGCCGATAA | -0.506 | -0.69 | -0.717 | -0.724 | -1.22 | -0.251 | 0.473 | 1.24 | -0.429 | 0.564
AGAACGAGGGCACGCTGAGTTGATAGCAGAGTAG | 0.783 | 0.47 | -0.551 | 0.0516 | -0.876 | 2.36 | 2.01 | 1.79 | 0.0193 | 0.94
ATCTCTAGGTAAGACTCAGTTCAGTGTAGAACGC | 0.302 | 0.547 | 0.708 | 0.286 | 0.886 | 0.0925 | -0.0106 | 0.309 | 0.182 | 0.398
ATTCGGAGGACAAAGGTCAGAGCTACGCCAGTGA | 4.05 | 4.26 | 1.79 | 3.52 | 0.763 | 4.9 | 7.69 | 6.94 | 7.1 | 7.23
TCTAGCAGGCCAGAGGTTCACTCAAGAGGTACGG | -0.592 | -0.361 | -0.519 | -0.224 | -1.44 | 0.888 | 1.43 | 2.96 | 2.15 | 2.98
GGAACGAGGGCAAGTTGATAGCGGAGTTTGATGG | 0.772 | 0.00493 | -0.352 | 0.246 | -0.525 | 1.7 | 0.963 | 1.16 | 0.00794 | 0.229
AATACAGGGTCACTAGGACAGAGTAGGTACGAAT | 6.09 | 5.02 | 1.08 | 3.97 | 1.27 | 5.77 | 8.06 | 6.39 | 3.02 | 5.18
AGAATGAGGTTATACGTACATCAGGGAAGAAAGT | 2.3 | 2.05 | 0.00405 | 1.58 | 0.14 | 3.24 | 2.46 | 2.42 | 0.777 | 1.66
CAGCCTAGGTCAGGGCCCGTATAGGAGGAACGTT | 1.56 | 0.731 | -0.61 | 0.395 | -1.32 | 1.72 | 0.643 | 0.734 | -0.158 | 0.0498
AGAATGAGATTAAGATCAGGGAAACAGAATACAT | -0.282 | -0.601 | -0.0604 | -0.466 | -0.594 | -0.494 | 0.75 | -0.304 | 0.17 | -0.228
TGAATGAGGTTAAAGATCAGGTAACGTGGCGTCG | 3.32 | 2.73 | -0.204 | 1.82 | 0.134 | 4.75 | 5.6 | 5.96 | 4.89 | 6.01
TCTGCTACGTCAGTTGGTCAGCTAACGAGCTGCC | -1.7 | -0.859 | -1.04 | -1.12 | -0.14 | -0.303 | -0.674 | 0.0272 | 1.01 | 0.437
GCGACTGGGCCATCAGCAGGTTACCATAACTTAA | -0.78 | -0.767 | -0.789 | -0.559 | -1.23 | 0.242 | 0.386 | -0.176 | -0.886 | -0.265
CGTCAAAGTTCAACTAAGGTAACGTTAAGCACGC | 7.22 | 6.43 | 4.8 | 4.26 | 2.3 | 5.14 | 5.07 | 5.53 | 2.21 | 4.37
CCTTACGGGACACTGACAGGTTATAGCATTTGGA | -0.0808 | -0.0885 | 0.186 | 0.0675 | -0.248 | -0.0851 | 0.499 | -0.397 | 0.123 | -0.284
TAATATAGGTAAAAGGTGAAAGTCGGTGTGGTAA | 1.84 | 2.01 | 0.364 | 2.04 | 0.134 | 6.16 | 10.5 | 9.06 | 9.53 | 10.1
CCAGACAGGTGAAAGGAAACTCAGTCTGGTACGC | -0.00156 | -0.109 | -0.46 | -0.0929 | -0.489 | 0.52 | 0.81 | 1 | -0.0154 | 0.657

Sequence | PBM binding z-score [1] | PBM binding z-score [2] | PBM binding z-score [3] | PBM binding z-score [4] | PBM binding z-score [5] | PBM binding z-score [6] | PBM binding z-score [7] | PBM binding z-score [8] | PBM binding z-score [9] | PBM binding z-score [10]
CTTCCAAGGTCAATGCTAGGTCAGTGAAAGCATT | 6.83 | 5.58 | 3.58 | 4.25 | 1.7 | 5.14 | 4.42 | 4.73 | 1.5 | 3.45
TAGCCGAGGTCATGCGGGCCAGTATAGTGTCGGC | 7.46 | 5.94 | 1.69 | 4.64 | 1 | 6.24 | 6 | 6.15 | 2.74 | 4.56
CCTACTGGGCCAAAGGTCATGGATTCCAATGCTC | 5.14 | 5.37 | 2.61 | 5.06 | 0.296 | 6.56 | 12 | 9.45 | 10.3 | 10.5
TCTTGTAGATGAATAGAGGTTAAGAAAGTGCGCT | 1.46 | 3.5 | 0.638 | 1.98 | 0.559 | 1.93 | 0.366 | 2.17 | 3.31 | 2.67
GCTTACGGGTCAAAGGTTGTAGCATGAATAGAAT | 7.18 | 4.99 | 0.175 | 4.72 | 0.259 | 6.6 | 9.83 | 8.57 | 7.45 | 9.31
TGAATGAGGTTATAAGATCAGTGAACGTTGCAAA | 1.18 | 1.34 | -0.254 | 1.17 | -0.0173 | 2.66 | 1.29 | 1.72 | 0.94 | 1.35
ATCTCTAGGTAAAGTTCAGTGATAGATCGATAGA | 1.49 | 1.95 | 1.88 | 1.14 | 1.34 | 2.39 | 3.59 | 4.16 | 2.3 | 3.88
TATACAGGGTCAAAGGCCAGAGTGCGAATGTCGA | 7.16 | 6.05 | 2.6 | 4.8 | 2.58 | 6.08 | 8.23 | 7.43 | 5.95 | 7.86
CCTCGGAGGACAACAGGAGGTCAGCGCTGCCAGA | 1.63 | 2.48 | 1.84 | 1.66 | -0.537 | 2.37 | 0.445 | 0.734 | -0.791 | 0.307
TCACATAGGTAAAAGGTGAAAGTCGGTGTGGTAA | 1.8 | 1.56 | 0.139 | 1.69 | -0.337 | 4.37 | 5.76 | 6.66 | 5.78 | 7.03
CCTACTGGGCCAAAAAGGTCATTGAAGCCGATAA | 3.74 | 4.35 | 2.77 | 4.22 | 0.158 | 4.79 | 3.38 | 4.24 | 1.31 | 3.47
TAGCCTAGGTCATGCGGGCAAGTATAGTGTCGGC | 4.44 | 3.3 | 0.517 | 1.94 | -0.137 | 3.73 | 2.32 | 2.59 | 0.322 | 1.54
CCTACAGGGTCAGCTAGGCCAGAGTAGGGACGGC | 4.39 | 2.61 | -0.714 | 1.7 | -0.84 | 4.2 | 2.56 | 2.7 | 0.464 | 1.31
TCATATAGGTAAAGGCTAGGTGAAAGTCCGATCT | 1.01 | 0.707 | -0.194 | 0.441 | -0.41 | 1.71 | 1.18 | 2.39 | 3.57 | 2.98
CCTAGTTGGTCAATGTCACACACGCTATAGGTAC | 0.436 | 0.678 | 0.613 | 1.1 | 1.1 | 0.77 | 1.17 | 0.745 | 0.448 | 0.257
CGAACGAGGCCATGAGTTGATAGCAAATGCCGAT | -0.039 | -0.24 | -0.636 | -0.483 | -1.01 | 0.273 | 0.728 | 0.586 | -0.00312 | 0.44
TCAGACAGGTGAAGCTAACTCAGGTACGCAGTCG | 0.462 | 0.31 | -0.268 | 0.231 | -0.92 | 0.744 | 0.519 | 1.5 | 3.44 | 2.75
CCGACTGGGGCTAAGGTTACCATACTCAGTACGA | 0.144 | 0.0677 | -0.428 | 0.815 | -0.943 | 2.71 | 5.47 | 5.55 | 4.41 | 5.78
GATACAGCGTCAAGGCCAGAGTACGCGTATTGAT | -0.565 | -0.762 | -0.347 | -0.832 | -0.969 | -0.514 | 0.602 | -0.494 | -0.309 | -0.649
AGAACGAGGGCAATGAGTTGATATCACGGGTGGC | 0.383 | 0.334 | -0.363 | -0.00546 | -0.245 | 1.52 | 1.86 | 1.07 | 0.219 | 0.833
TCTTGTAGATGAACAGGAGGTTAAGAAAGATCGA | 0.551 | 0.82 | -0.0533 | 0.712 | -0.35 | 0.923 | 0.119 | 1.32 | 2.89 | 2.02
ACTACTTGGTCAGCTGAGGTCACACACAATTCGG | 3.83 | 3.9 | 3.15 | 3.97 | 1.27 | 3.76 | 2.24 | 2.68 | 0.841 | 1.7
ATGTCTAGGTAACAAGTTCAGTGAAAGAGAGGAC | 0.658 | 0.774 | 0.395 | 0.727 | 0.845 | 1.28 | 1.06 | 1.07 | 0.33 | 1.12
ATATGTAGATTATCGGGTCATTCAGTTTGCGCAT | 2.14 | 2.5 | 1.98 | 2.47 | 0.87 | 2.81 | 1.63 | 1.77 | 0.662 | 1.31
